Screening data from PubChem BioAssay.
In the library only some 1.1% were active in any assay of this set; here they are far more common.
COUP-TFII inh – NR2F2 transcriptional activity inhibitors, primary screen, cell-based, luciferase reporter, HEK293T, luminescence | COUP transcription factor 2 (Homo sapiens), P24468 | HEK293T NGFI-A luciferase reporter | inhibition, % at 8.6 µM | 370,000 tested, 0.7% active;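 active = inhibition above a per-plate cutoff, mean inhibition of test wells between control levels plus 3 SD, cut at about 38% in these data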;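 note: cells cotransfected with COUP-TFII expression vector driving the NGFI-A reporter; 0% = median of COUP-TF2 test wells and 100% = reporter-only cells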
Target sequence (P24468 whole entry, looked up): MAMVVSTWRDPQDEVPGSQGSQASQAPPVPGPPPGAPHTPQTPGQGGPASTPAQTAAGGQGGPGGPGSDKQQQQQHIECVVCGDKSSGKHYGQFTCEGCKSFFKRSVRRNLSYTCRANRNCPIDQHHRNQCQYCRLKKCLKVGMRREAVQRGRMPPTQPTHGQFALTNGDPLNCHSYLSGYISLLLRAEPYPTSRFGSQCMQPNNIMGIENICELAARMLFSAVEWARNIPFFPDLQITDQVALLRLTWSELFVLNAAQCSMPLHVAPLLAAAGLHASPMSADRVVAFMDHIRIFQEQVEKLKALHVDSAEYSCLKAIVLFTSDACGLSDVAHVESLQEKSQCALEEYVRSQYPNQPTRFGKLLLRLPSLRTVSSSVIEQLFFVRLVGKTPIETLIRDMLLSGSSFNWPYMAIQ
NCOA3 inh – SRC3 coactivator transcriptional activity inhibitors, primary screen, cell-based, luminescence; Nuclear receptor coactivator 3 (Homo sapiens), Q9Y6Q9; HEK293 GAL4-SRC3 luciferase reporter; inhibition, % at 3.6 µM; 360,000 tested, 0.17% active; AID 588352, 2011;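 active = inhibition above a per-campaign cutoff, the mean of all compounds plus 3 SD, cut at about 60% in these data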;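 note: 0% = DMSO-treated cells and 100% = gossypol-treated cells at 36 µM; higher means less SRC3-driven luciferase light from the GAL4 reporter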
GalR3 antagonist – GalR3 antagonists in HEK293 cells, primary screen, cell-based, fluorescence readout. HEK293 GalR3-CNG cAMP membrane potential fluorescence; galR3 body fused to GalR1 C-terminus. Galanin receptor type 3 (Homo sapiens), O60755. inhibition, % at 3 µM. 360,000 tested, 0.44% active;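 active = inhibition above the screen-wide average plus 3 SD, cut at about 13% in these data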;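 note: forskolin and galanin both at EC90 stimulate the cells; cAMP rise reported by CNG channel membrane potential dye signal; 0% = forskolin plus galanin with DMSO and 100% = forskolin alone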
Target sequence (O60755 1-299 limits assumed): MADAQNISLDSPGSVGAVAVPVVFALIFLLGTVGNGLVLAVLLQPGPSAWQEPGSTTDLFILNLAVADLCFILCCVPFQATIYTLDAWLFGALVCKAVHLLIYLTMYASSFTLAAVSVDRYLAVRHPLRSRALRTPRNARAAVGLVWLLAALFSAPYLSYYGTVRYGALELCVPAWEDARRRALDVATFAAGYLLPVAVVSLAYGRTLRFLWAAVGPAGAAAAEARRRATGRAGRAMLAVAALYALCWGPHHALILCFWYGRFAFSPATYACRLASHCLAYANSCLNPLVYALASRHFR
LRH-1 inv ag – LRH-1 (NR5A2) inverse agonists, primary screen, cell-based, luminescence, HEK293T, StAR-luciferase reporter. 360,000 tested, 0.13% active. LRH-1 transfected, 24 h. AID 602396, 2012. inhibition, % at 3.6 µM. Nuclear receptor subfamily 5 group A member 2 (Homo sapiens), O00482;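 active = inhibition above the mean inhibition of all tested compounds plus 3 SD, cut at about 73% in these data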;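 note: 0% = DMSO wells and 100% = reporter-only cells lacking LRH-1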
SRC1 inh – SRC1 coactivator transcriptional activity inhibitors, primary screen, cell-based, luminescence; Nuclear receptor coactivator 1 (Homo sapiens), Q15788; HEK293 GAL4-SRC1 luciferase reporter; inhibition, % at 3.6 µM; 360,000 tested, 0.12% active; AID 588354, 2011;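 active = inhibition above the campaign mean plus 3 SD, with each screening campaign given its own cutoff, cut at about 60% in these data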;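 note: 0% = DMSO treated cells and 100% = gossypol at 36 µM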
SRC2 inh – inhibition of GAL4-SRC2 driven luciferase reporter, primary screen, SRC2 inhibitor project, cell-based, luminescence; Nuclear receptor coactivator 2 (Homo sapiens), Q15596; inhibition, % at 9 µM; HEK293 GAL4-SRC2 luciferase reporter; 370,000 tested, 0.17% active;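 active = inhibition above the mean inhibition of all tested compounds plus 3 SD, set per campaign, cut at about 52% in these data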;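 note: 0% = DMSO treated cells and 100% = cells given Gossypol at 36 µM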
GalR3 conf – GalR3 antagonist hit confirmation, cell-based, fluorescence, triplicate; shares compounds with GalR3 antagonist; HEK293 GalR3 CNG cAMP biosensor, membrane potential fluorescence; galR3 fused to GalR1 carboxy tail; challenged with forskolin and galanin at EC90; inhibition, % at 3 µM; 1,600 tested, 59% active; AID 652245, 2013;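 active = inhibition above the primary screen's cutoff, the mean inhibition of all screened compounds plus 3 SD, cut at about 13% in these data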;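 note: 0% = forskolin plus galanin and 100% = forskolin alone with DMSO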
CNG parental – nonspecific cAMP agonists in parental HEK-CNG cells, counter-screen for GalR3 antagonist project, cell-based, fluorescence, high throughput | shares compounds with GalR3 antagonist | HEK293-CNG parental cells, cAMP membrane potential fluorescence; normalised: DMSO wells 0%, forskolin wells 100% | activation, % at 3 µM | 1,600 tested, 10% active; in the data active = activation above about 1.3%
* = called active by the depositor; . = no result given.

SMILES	COUP-TFII inh	NCOA3 inh	GalR3 antagonist	LRH-1 inv ag	SRC1 inh	SRC2 inh	GalR3 conf	CNG parental
COc1ccc(/C=C2\CC3(OC(=O)c4ccco4)CCCN2C3)cc1 (stereo not drawn)	-19.5	.	.	.	.	-2.5	.	.
C#CCCCN([C@H](C(=O)OC)C(C)C)S(=O)(=O)c1ccc(F)cc1Br	16.2	.	.	.	.	9.4	.	.
COc1cccc(N2CCN(CC(=O)NCc3ccc(Cl)cc3)CC2)c1	12.2	.	.	.	.	-11.1	.	.
CCn1ncc(C2=NOC(C(=O)NCc3ccccc3)C2)c1C (stereo not drawn)	-51.3	-0.8	16.0*	21.0	-28.5	13.5	24.8*	0.8
CCC(C)[C@H](NS(=O)(=O)c1ccc(C)cc1)C(=O)N1CCC(C(=O)N[C@H](C(=O)O)c2ccccc2)CC1 (stereo partly drawn)	-49.1	5.0	30.0*	8.1	3.5	2.2	11.6	0.1
COc1ccc(Nc2cc3n(c(=O)n2)CCc2cc(OC)c(OC)cc2-3)c(C)c1	-55.3	-16.9	39.5*	14.5	-41.9	-38.9	71.9*	0.4
CCn1c(O)c(/C=N/N=C2CCCCC2)c2cc(C3=NNC(=O)CC3)ccc21	13.1	21.2	25.3*	13.8	-13.8	-40.1	5.5	0.1
O=C(Nc1sc2c(c1-c1nc3ccccc3s1)CCNC2)C(F)(F)F	-5.1	.	.	.	.	.	.	.
COc1ccc(C2CC(=O)c3cc(OC)c(OC)cc32)cc1OC (stereo not drawn)	15.6	1.4	-3.4	-1.8	13.0	25.9	.	.
COc1ccc(-c2nnc(SCC(=O)N/N=C\C=C/c3ccco3)n2-c2ccc(C)cc2)cc1	9.6	.	.	.	.	-16.2	.	.
COc1ccc(CNC(=O)C(=O)c2cn(CC(=O)N3CCOCC3)c3ccccc23)cc1	0.5	-43.2	-6.8	-22.5	-8.3	7.9	.	.
CN1CC=C(c2ccccc2)N(c2ccc(Cl)cc2)C1=O	-22.3	.	.	.	.	-30.7	.	.
O=C(c1ccc([N+](=O)[O-])s1)N1CCN(c2ccccc2)CC1	16.8	12.7	50.1*	17.0	9.3	-23.7	-5.2	-0.3
O=C1CCC[C@H]2C[C@H](NCc3cccs3)CC[C@]23CCCN13	8.3	.	.	.	.	.	.	.
CC(/C=N\NC(=O)Cn1c(C)nc2ccccc21)=C\c1ccccc1	36.8	19.2	69.6*	8.0	7.6	18.9	7.8	-0.1
CCC(=O)Nc1ccc(F)c(Cl)c1	11.0	11.7	.	23.9	-2.2	1.5	-2.6	0.1
N#Cc1nc(N2CCCCC2)nc(N2CCOCC2)n1	10.4	-9.0	-2.2	14.4	-1.7	1.5	.	.
CCc1ccc(CNCC(=O)N2CCC3(CC2)OCCO3)s1	-9.8	.	.	.	.	-33.3	.	.
Cc1noc(C)c1Cn1nc(C(=O)O)c2ccccc2c1=O	1.9	20.8	19.2*	-0.1	-7.6	-24.4	27.0*	0.6
COc1cc2c(cc1OC)-c1cc(Nc3ccc(C(=O)O)cc3)nc(=O)n1CC2	-14.7	-12.8	-7.6	8.0	-1.2	-22.6	.	.
O=C(OCCN1CCN(C2CN(Cc3cn(Cc4ccc([N+](=O)[O-])cc4)nn3)S(=O)(=O)C2)CC1)c1cc2ccccc2o1 (stereo not drawn)	0.7	.	.	.	.	6.3	.	.
COc1ccc(NC(=O)c2cc(C3CCCCN3C(=O)Cc3ccc(N(C)C)cc3)on2)c(C)c1 (stereo not drawn)	13.7	0.7	-4.4	-4.5	-2.0	25.9	.	.
O=C(NCc1cccnc1)/C(=C/c1ccc(-c2cccc(C(F)(F)F)c2)o1)NC(=O)c1ccccc1	10.8	16.9	4.9	-4.2	4.5	4.6	.	.
Clc1ccc(COc2cccc(CNCc3ccncc3)c2)cc1	31.9	14.2	31.9*	44.6	11.0	27.4	93.3*	0.9
COc1ccccc1C(=O)Nc1cc2c(cc1C(=O)O)OCCCO2	-5.2	-10.5	12.7*	-4.3	-30.2	1.8	2.8	0.1
SMILES	COUP-TFII inh	NCOA3 inh	GalR3 antagonist	LRH-1 inv ag	SRC1 inh	SRC2 inh	GalR3 conf	CNG parental
COc1cc(CNCC(O)c2ccccc2)ccc1OCc1ccc(Cl)nc1 (stereo not drawn)	-41.7	-14.6	25.5*	10.6	-18.9	-17.9	42.5*	2.3*
COc1ccc(-n2c(SC/C=C/c3ccccc3)nnc2-c2cccs2)cc1	15.8	.	.	.	.	12.4	.	.
O=C(C[n+]1ccc(C(=O)NCc2ccccc2)cc1)c1ccc(F)cc1	3.3	.	-0.5	11.6	.	9.3	.	.
CCc1nc2ccc(C(=O)Nc3ccc(OC)c(OC)c3)cn2c1N(CC)CCOC	-0.7	8.2	12.8*	15.7	1.7	-1.4	6.7	0.0
CCOc1nc(C#N)nc(N2CCCCC2)n1	4.2	-5.7	95.2*	11.2	-22.4	22.6	107.5*	0.0
O=C(NN1C(=O)/C(=C/c2cccs2)SC1=S)c1ccncc1	3.9	17.9	0.7	9.4	-12.1	8.2	.	.
COc1ccc(Nc2cc3n(c(=O)n2)CCc2cc(OC)c(OC)cc2-3)cc1	-10.4	-23.6	21.1*	16.4	-31.6	-31.4	58.6*	0.2
COc1ccc(C(=O)N2CCCC(N3CCN(c4ccccc4OC)CC3)C2)c(OC)n1 (stereo not drawn)	-3.9	0.3	.	0.1	4.2	13.4	3.0	-0.1
CC1=C2NC(N)=[N+](Cc3ccc4c(c3)OCO4)CC2n2c(=O)n(-c3ccccc3)c(=O)n2C1 (stereo not drawn)	-26.3	.	.	.	.	6.2	.	.
COc1ccc(-c2cnc3c(NC=O)cc(-c4ccc(F)cc4)cn23)cc1OC	-81.9	-12.4	15.1*	8.1	-66.4	3.3	21.1*	1.1
CC(=O)c1cccc(NC(=O)N2CCCCCC2)c1	-10.3	14.7	-0.8	-12.9	-7.1	-0.4	.	.
COc1cccc(/C=C/C(=O)OCC(=O)Nc2nnc(-c3ccccc3)o2)c1OC	-14.8	-2.1	12.6*	-14.7	-5.8	-2.9	1.9	0.7
